Screens: PubChem, National Center for Advancing Translational Sciences (NCATS)
Pf growth 48h: Primary qHTS for delayed death inhibitors of the malarial parasite plastid, 48 hour incubation; P. falciparum luciferase growth in erythrocytes, 48 h; Potency, µM (top dose mostly 28.7 µM), without a hit: top-dose activity change, negative = inhibition, actives largely listed as inhibitors; hit rate 5.9% among 310,000; AID 504832, 2011; further: potency means the concentration at half of the fitted maximal effect; on the % scale 0 is the no-effect control and ±100 the full control effect
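Read-out is firefly luciferase luminescence from an integrated reporter in P. falciparum, so falling signal marks reduced parasite growth. Infected erythrocytes were at 2% hematocrit and 0.1% parasitemia (final) in Albumax-supplemented RPMI 1640.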
Cycloheximide cs: Cycloheximide Counterscreen for Small Molecule Inhibitors of Shiga Toxin; cell reporter, cycloheximide protein synthesis inhibition counterscreen; max response, %; hit rate 12% among 300,000; AID 2314, 2010; in the data active means max response mostly above about 13%, no sharp cut-off; inactive means mostly below about 14%; further: read at 38.3 µM for the half of the compounds with a filed dose; 0% is about no effect
Shiga inhibitor: A qHTS for Small Molecule Inhibitors of Shiga Toxin | hit rate 9.2% among 290,000 | Vero cells, Shiga toxin protein synthesis inhibition reporter | inhibition, % at 38.7 µM; in the data active means inhibition mostly above about 28%, no sharp cut-off; inactive means mostly below about 43%; further: 0% is about no effect
MARV entry inh: qHTS for inhibitors of binding or entry into cells for Marburg Virus. Marburg virus pseudotyped entry inhibition, cell reporter. Potency, µM (series often up to 37.8 µM), without a hit: at the top dose activity change, negative = inhibition, hits mostly inhibitors. hit rate 1.8% among 300,000. AID 540276, 2011; calls by dose curve; tested in HEK293 cells; further: potency means the concentration at half of the fitted maximal effect; on the % scale 0 is the no-effect control and ±100 the full control effect
LASV entry inh: qHTS for Inhibitors of binding or entry into cells for Lassa Virus. hit rate 1.2% among 300,000. Lassa virus pseudotype entry inhibition, cell reporter. Potency, µM (highest dose often 37.9 µM), inactives show at the highest dose activity change, negative = inhibition, usual class: inhibitors. AID 540256, 2011; calls by dose curve; tested in HEK293 cells; further: potency means the concentration at half of the fitted maximal effect; on the % scale 0 is the no-effect control and ±100 the full control effect; nearly all actives have a fitted effect of over 50% in size
Pf growth 96h: Primary qHTS for delayed death inhibitors of the malarial parasite plastid, 96 hour incubation. P. falciparum luciferase reporter growth, 96 h. Potency, µM (doses to about 28.7 µM), without a hit: at the top dose activity change, negative = inhibition, most hits filed as inhibitors. hit rate 6.9% among 320,000. AID 504834, 2011; further: potency means the concentration at half of the fitted maximal effect; on the % scale 0 is the no-effect control and ±100 the full control effect
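Luminescence readout: decreased luciferase signal marks inhibited growth of reporter-expressing P. falciparum in infected red cells (2% hematocrit, 0.05% parasitemia final), exposed to compound two generations (96 h, 37 C, 5% CO2).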
* = called active by the depositor; i = inactive; ? = inconclusive; / = not tested or not shown; [ ] = dose if it differs, or a comment. This is a sample that favours compounds with a hit; in the whole collection about 19% have one here. Unless noted, the call rests on the fitted dose curve; in most records, active means well fitted inhibition curve with a large enough effect; inconclusive means small, poorly fitted or top-dose-only effect, or another doubt; inactive means no such curve, though single readings can be large or run the other way.

SMILES	Pf growth 48h	Cycloheximide cs	Shiga inhibitor	MARV entry inh	LASV entry inh	Pf growth 96h
COC(=O)c1sc2nc(SCc3cccc(Cl)c3)n(N)c(=O)c2c1C	0.4%	-1.1	-3.8	5.5%	?	9.28µM*
CC(C)OCCCN1CN(S(=O)(=O)c2cccc(Cl)c2)c2nc3ccccc3nc21	?	22.5*	37.7*	0.1%	4.4%	9.28µM*
Cc1cc(Br)c(NC(=O)CN2CC=C(c3ccccc3)CC2)c(Br)c1	-9.5%	15.3	34.5	?	-2.8%[46.1 µM]	?
COc1ccc(/C=C(\C#N)C(=O)Nc2cccc(C)n2)cc1	31.3%	25.4*	35.5*	15.0%	14.8%	11.6%
O=C(CCCn1c(=O)[nH]c2ccccc2c1=O)Nc1ccc(F)cc1	15.7%	5.1	-17.0	4.6%	5.8%	43.7%
Cc1cc(C(=O)CSc2nnc(-c3ccc(F)cc3)o2)c(C)n1CC1COc2ccccc2O1 (stereo not given)	?	-4.5	2.4	-10.4%	-10.7%	?
O=[N+]([O-])c1ccc(C[n+]2cccc3ccc4cccnc4c32)cc1	0.262µM*	-0.6	12.3	?	-23.8%	?
O=C(NCCCN1CCCC1=O)Nc1ccccc1Cl	12.9%	7.1	19.6	-4.9%[46.1 µM]	2.3%[46.1 µM]	13.1%
C=CCNc1nc(Cl)nc(Nc2cc(Cl)ccc2OC)n1	-3.7%	-3.1	-11.4	12.6µM*	2.8%	-9.8%
CC(C)(C)n1nc2c(c1NC(=O)c1ccccc1C(F)(F)F)CS(=O)(=O)C2	36.6%	-1.6	-19.1	-0.3%	0.2%	29.4%
CCN1CCN(Cc2cc(Br)cc(Br)c2O)CC1	1.65µM*	-5.0	-26.9	-9.0%	-3.0%	/
C=C[C@H](C)[C@](C)(O)c1ccccc1	/	/	/	18.6%[14.2 µM]	/	/
Cc1ccn2cc(CCNC(=O)C3CC=CCC3C(=O)O)nc2c1 (stereo not given)	20.8%	20.4*	76.8*	26.4%[46.1 µM]	6.1%[46.1 µM]	18.0%
Cc1ccc(NC(=O)CSc2ncccn2)c([N+](=O)[O-])c1	10.7%	27.8*	82.0*	?	?	65.7%
C=C(C)COc1ccc2oc(C)c(C(=O)OCCOC)c2c1	/	-1.1	-9.2	4.8%	17.9%	62.9%
N#CC1=C(N)SC2(CCCCC2)SC1c1ccccc1 (stereo not given)	37.5%	8.4	10.3	?	12.5%	-20.7%
CCc1ccc(NC(=O)CSCCO)cc1	29.0%	13.5	36.8*	?	1.8%	-4.8%
COCC(C)n1c(COc2ccccc2F)nnc1SCC(=O)c1c(N)n(C)c(=O)n(C)c1=O (stereo not given)	10.4µM*	-2.8	5.5	2.0%	5.3%	?
CSc1ccccc1C(=O)NCCSC(C)(C)C	2.2%	6.5	12.1	-0.1%	-0.9%	13.4%
Cc1ccnc(NC(=O)CNC(=O)c2ccccc2Br)c1	46.0%	52.5*	53.6*	/	/	52.7%
CCCS(=O)(=O)N1CCC(C(=O)N2CCN(C(=O)OCC)CC2)CC1	17.6%	-1.8	-9.6	11.0%	3.5%	-6.3%
Cc1ccc(S(=O)(=O)N2CCCN(S(=O)(=O)c3ccc(C)cc3)CC2)cc1	-17.5%	-1.5	6.5	8.9%	13.0%	?
CC1(C)Oc2ccc(C(=O)Nc3ccccc3)cc2N(CC#N)C1=O	-5.3%	17.5*	38.1*	?	-7.3%[46.1 µM]	2.94µM*
COCCn1c(-c2ccsc2)nc2c1c(=O)[nH]c(=O)n2CC(C)C	/	-3.2	-8.0	-8.1%	-21.0%	?
C=CCn1c(SCC(=O)c2ccc(O)c(O)c2)nnc1-c1ccc(OC)cc1	2.62µM*	/	/	/	/	?
SMILES	Pf growth 48h	Cycloheximide cs	Shiga inhibitor	MARV entry inh	LASV entry inh	Pf growth 96h
CCCCN(C(=O)c1ccc([N+](=O)[O-])s1)c1c(N)n(CCCC)c(=O)[nH]c1=O	10.4µM*	/	/	-67.6%	8.0%	?
Cc1nc(SCCC(=O)O)c2cc(-c3ccccc3)sc2n1	28.0%	-7.0	-10.7	3.98µM*	?	77.6%
Cc1ccc(-n2nnnc2SCC(=O)Nc2c(C)n(C)n(-c3ccccc3)c2=O)cc1	-2.8%	2.9	-12.4	1.5%	-15.0%	/
COc1ccc(C(C)=O)cc1COc1cccc2c1OC(C)(C)C2	-0.2%	-3.2	-12.6	-27.0%	-2.9%	?
CCCCON1C(=O)c2cccc3cccc(c23)C1=O	50.5%	14.7*	40.5*	/	/	33.8%
Cc1cc(C)nc(NC(=O)c2ccc(C)o2)n1	38.4%	-2.4	-3.7	/	/	2.1%
COc1cc(/C=C(/C(=O)c2cccs2)c2nc3ccccc3[nH]2)cc(OC)c1O	/	24.2*	90.5*	-85.1%	?	?
CCCCn1nc(C(=O)NNC(=O)c2ccncc2)c2ccccc2c1=O	11.6%	40.2*	20.2*	9.5%	-16.9%	?
Cc1cc(OCCn2ccnc2)ccc1C(C)C	-7.8%	10.7	6.1	?	0.2%	?
CCc1cc2c(=O)[nH]c(N3CCOCC3)nc2s1	97.8%	22.3*	33.9*	21.1%[46.1 µM]	15.7%	40.2%
COc1cc(/C=C(\C#N)C(=O)NCC2CCCO2)ccc1OC(C)C (stereo not given)	-10.9%	73.2*	91.7	-21.8%	13.8%	?
Cc1[nH]oc(=O)c1N=Nc1ccccc1	33.3%	-1.5	2.7	4.7%	-10.7%	19.1%
COc1ccc(C(=O)NCCN2CCCC2)cc1[N+](=O)[O-]	?	-1.8	-40.7	?	?	2.62µM*
